# This is a sample that favours compounds with a hit; in the whole collection about 3% have one here.
# EWS-Fli block: EWS/Fli transcriptional activity inhibition; A673 NR0B1-luciferase reporter, viability-normalised; AID 651661; inhibition, % at 12.6 µM; hit rate 0.67% among 350,000;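 active means mean inhibition of at least 50% after viability correction, with every replicate also passing that limit; inconclusive means mean reaches 50% but only one of two replicates passes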;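 further: firefly luciferase signal divided by Alamar Blue viability fluorescence both relative to DMSO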
# TRPM1 prom inh: reduces MITF-dependent TRPM1 promoter luciferase signal; hit rate 0.83% among 330,000; inhibition, % at 12.5 µM; SK-MEL-5 TRPM1 promoter luciferase, 24 h;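 active means mean inhibition across replicates of 60% or more, whatever share of single replicates reaches that level; inconclusive means some that reach 60%, reason not given; inactive means mean inhibition across replicates below 60%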
# PAX8 inh HTS: PAX8 transcriptional activity inhibition | inhibition, % at 12.6 µM | RMG-I TPO-luciferase reporter, SteadyGlo, 24 h | hit rate 1.2% among 360,000;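 active means mean replicate inhibition at least 60% with every replicate also reaching 60%; inconclusive means only one of the two criteria is met; inactive means mean below 60% and not all replicates reaching 60%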;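 further: luciferase light reporting Pax8 driven TPO promoter activity; plate controls were median of neutral control wells for no effect and mitoxantrone controls for full effect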
# Peg3 prom inh: reduces Peg3 promoter-driven luciferase expression in HeLa | HeLa PEG-Prom luciferase reporter, luminescence, overnight | inhibition, % at 20 µM | hit rate 1.7% among 360,000;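 active means inhibition of at least 50% at 20 µM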
# Shn3 3UTR inh: reduces Shn3 3'UTR luciferase signal in osteoblasts. inhibition, % at 12.5 µM. Clone20 osteoblast Shn3 3'UTR firefly luciferase, 24 h. hit rate 0.52% among 360,000;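 active means mean inhibition of at least 75% with every replicate also reaching 75%; inconclusive means mean inhibition at least 75% but some replicate below; inactive means mean inhibition below 75%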;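 further: 0% = median of neutral control wells and 100% = pilot-screen positive control compound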
# ABHD5 PLIN5 PPI: blocks binding of human ABHD5 to perilipin-5; inhibition, % at 4 µM; Split G. princeps luciferase complementation, luminescence, 4 h; hit rate 0.78% among 360,000; Q00G26+Q8WTS1;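 active means inhibition above the mean inhibition across every tested compound plus 3 SD, cut at about 22% in these data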;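 further: 0% = DMSO only wells and the 100% control is not disclosed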
# Target sequence (Q00G26 whole entry, looked up): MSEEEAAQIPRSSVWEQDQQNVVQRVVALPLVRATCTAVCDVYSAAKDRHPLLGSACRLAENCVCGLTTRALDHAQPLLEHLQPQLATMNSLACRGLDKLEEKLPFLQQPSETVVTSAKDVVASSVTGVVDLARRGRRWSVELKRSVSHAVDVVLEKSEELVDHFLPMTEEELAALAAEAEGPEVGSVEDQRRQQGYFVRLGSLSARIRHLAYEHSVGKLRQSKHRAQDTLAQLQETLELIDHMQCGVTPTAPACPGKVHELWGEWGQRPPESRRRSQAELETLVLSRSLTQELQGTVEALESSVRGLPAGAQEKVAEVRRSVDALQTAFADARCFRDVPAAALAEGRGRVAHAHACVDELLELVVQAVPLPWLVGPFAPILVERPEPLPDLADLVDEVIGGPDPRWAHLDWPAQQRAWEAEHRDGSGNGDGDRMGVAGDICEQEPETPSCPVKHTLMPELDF
# Target sequence (Q8WTS1 whole entry, looked up): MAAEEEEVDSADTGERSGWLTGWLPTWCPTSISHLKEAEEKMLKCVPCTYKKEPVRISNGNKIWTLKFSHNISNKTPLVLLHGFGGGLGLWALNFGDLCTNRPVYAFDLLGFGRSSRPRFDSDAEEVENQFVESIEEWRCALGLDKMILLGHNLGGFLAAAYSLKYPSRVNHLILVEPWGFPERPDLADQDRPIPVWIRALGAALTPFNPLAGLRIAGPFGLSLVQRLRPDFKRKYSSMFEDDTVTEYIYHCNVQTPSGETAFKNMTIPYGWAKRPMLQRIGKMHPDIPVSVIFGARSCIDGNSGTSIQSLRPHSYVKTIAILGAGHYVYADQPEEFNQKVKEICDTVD
# ABHD5 PLIN5 conf: confirmation of human ABHD5-PLIN5 interaction inhibitors; shares compounds with ABHD5 PLIN5 PPI; biochemical ABHD5-PLIN5 interaction, luminescence; inhibition, % at 4 µM; hit rate 67% among 2,200; AID 651612; in the data active means inhibition above about 23%;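 further: 0% = DMSO vehicle wells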
# HNF4 split-luc: active in HNF4 split-luciferase counter-screen for ABHD5-PLIN5 inhibitors; shares compounds with ABHD5 PLIN5 PPI; HNF4 dimerization, luminescence, biochemical; inhibition, % at 4 µM; hit rate 77% among 2,200;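 active means mean inhibition across replicate wells exceeding the computed hit threshold, cut at about 13% in these data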;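 further: light from luciferase halves that rejoin when HNF4 fusion proteins dimerize; 0% = DMSO only wells and the 100% control is not given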
# DNA binding: binds DNA displacing acridine orange; AC35, µM (series often up to 68 µM), for inactives: at the top dose activity change, negative = DNA binding; shares compounds with EWS-Fli block; hit rate 2% among 640; salmon sperm DNA acridine orange fluorescence polarization;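 active means fitted curve reaches a 35% signal fall AC35 below twice the sample's top valid tested dose, actives reach about 48 µM in these data; inactive means the rest, including activity in the rising direction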;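 further: lower polarization ratio signals compound binding to DNA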
# * marks the source's active call; other numbers are inactive results; ? = inconclusive; / = no result shown.
SMILES,EWS-Fli block,TRPM1 prom inh,PAX8 inh HTS,Peg3 prom inh,Shn3 3UTR inh,ABHD5 PLIN5 PPI,ABHD5 PLIN5 conf,HNF4 split-luc,others
Cc1ccc(S(=O)(=O)N(C)C[C@H]2OCCCC[C@H](C)Oc3ccc(NC(=O)C4CCCCC4)cc3C(=O)N([C@H](C)CO)C[C@H]2C)cc1,11.0,/,-5.8,/,/,/,/,/,
C/C(=N\NC(=S)Nc1ccc(C)cc1)c1cccc(N)c1,-5.9,-15.8,-2.7,-79.9,4.6,-4.0,/,/,
CC(C)c1nnc(NC(=O)CCS(=O)(=O)c2nc(-c3cccs3)cc(C(F)(F)F)n2)s1,/,59.6,/,107.0*,98.6*,37.0*,76.2*,88.8*,
CCc1ccc(NC(=S)NC2CCN(Cc3ccccc3)CC2)cc1,/,-4.1,3.0,12.4,-1.6,-1.8,/,/,
CS(=O)(=O)Nc1ccc2c(c1)[C@@H]1C[C@@H](CC(=O)NCc3ccc(-c4ccccc4)cc3)O[C@H](CO)[C@@H]1O2,20.4,/,4.8,/,/,/,/,/,
O=C(NCCCN1CCOCC1)c1sc2cc([N+](=O)[O-])ccc2c1Cl,/,13.7,/,4.6,11.3,23.6*,5.1,66.4*,
O=C(Cc1cccnc1)N1CC(=O)N2[C@H](C1)[C@H](c1ccc(C#CC3CCCC3)cc1)[C@@H]2CO,12.1,/,/,/,/,/,/,/,
C[C@H](CO)N1C[C@H](C)[C@@H](CN(C)C(=O)C2CCOCC2)Oc2ncc(C#CC3(O)CCCC3)cc2C1=O,-7.2,/,-21.3,/,/,/,/,/,
COc1cc(F)cc(-c2ccc3c(c2)c(-c2cccs2)c(-c2cc(OC)cc(OC)c2)n3C)c1,-2.0,-3.8,9.7,4.1,7.9,-7.3,/,/,
C[C@H](CO)N1C[C@H](C)[C@@H](CN(C)C(=O)Nc2cccc3ccccc23)Oc2c(cccc2N(C)C)C1=O,13.5,/,29.5,/,/,/,/,/,
O=c1[nH]c(/C=C/c2ccccc2)c([N+](=O)[O-])c(=O)[nH]1,5.2,8.0,-5.2,13.3,6.2,27.0*,73.0*,62.5*,
O=C(c1ccncc1)N1CC(=O)N2[C@H](CO)[C@H](c3ccc(/C=C/c4ccccc4)cc3)[C@@H]2C1,-9.6,/,11.9,/,/,/,/,/,
C[C@H](C[C@H](O)[C@H]1OC1(C)C)C1=C2C[C@H](O)C3[C@@]4(C)CCC(=O)C(C)(C)C4CC[C@]3(C)[C@@]2(C)CC1 (stereo not given in full),0.8,2.7,15.5,-5.8,56.9,14.2,/,/,
C[C@@H]1CCCCO[C@H](CN(C)Cc2ccc(C(F)(F)F)cc2)[C@@H](C)CN([C@H](C)CO)C(=O)c2cc(NS(=O)(=O)c3cccs3)ccc2O1,5.2,/,24.4,/,/,/,/,/,
CC(C)(C)c1cc(C(=O)CCN2CCOCC2)cc(C(C)(C)C)c1O,1.9,3.1,31.3,11.5,-12.0,32.2*,12.3,32.0*,
CCN1/C(=C/C=C/c2oc3ccc(-c4ccccc4)cc3[n+]2CC)Oc2ccc(-c3ccccc3)cc21,90.5*,101.7*,97.7*,83.8*,96.0*,37.1*,92.1*,59.9*,DNA binding=22.4µM*
CCC(=O)N1CC2(C1)[C@@H](c1ccccc1)[C@@H](CO)N2Cc1ccccc1F,-0.8,/,-2.5,/,/,/,/,/,
O=C1C(=Cc2cccc(F)c2)Cc2ccccc21,-36.7,/,-51.5,-47.8,-9.4,24.2*,27.7*,23.1*,
Cc1cccc2cc(/C=C/C(=O)c3ccco3)c(Cl)nc12,6.3,/,26.2,-9.7,/,42.2*,72.9*,62.8*,
COc1ccc(-n2c(=O)cc(N3CC(C)OC(C)C3)[nH]c2=O)cc1 (stereo not given),/,-0.1,/,1.5,-11.8,37.2*,1.2,-0.8,
CC(=O)OC1CC2C(C)(C)C(=O)C=CC2(C)C2CCC3(C)C(c4ccoc4)OC(=O)C4OC43C12C (stereo not given),24.1,/,/,44.6,-9.9,23.7*,41.7*,34.0*,
COc1ccccc1C(CC(=O)c1ccccc1)C(=O)c1ccccc1 (stereo not given),-4.0,/,-8.9,/,/,-10.1,/,/,
Cc1ccc(-c2cc(-c3ccccc3)c(C#N)c(Br)n2)cc1,/,-0.2,17.2,6.2,8.5,0.6,/,/,
O=C(OCC(=O)N1CCN(C(=O)c2ccco2)CC1)c1cc(-c2ccc(Cl)c(Cl)c2Cl)nc2ccccc12,/,-4.4,13.3,16.4,-7.2,1.0,/,/,
C=CCn1c(=N)n(CC(=O)c2cccc([N+](=O)[O-])c2)c2ccccc21,-20.4,7.3,-18.2,-51.4,-32.0,-7.8,/,/,
SMILES,EWS-Fli block,TRPM1 prom inh,PAX8 inh HTS,Peg3 prom inh,Shn3 3UTR inh,ABHD5 PLIN5 PPI,ABHD5 PLIN5 conf,HNF4 split-luc,others
COC(=O)/C=C/S(=O)(=O)c1ccc(NC(C)=O)cc1,/,21.0,/,105.0*,93.3*,76.2*,86.5*,107.0*,
C=C1C(=O)O[C@@H]2[C@H]1[C@@H](OC(=O)/C(C)=C/C)C/C(C)=C\C(=O)/C=C(\C)[C@@H]2O,73.5*,96.4*,97.7*,110.6*,-31.3,42.1*,61.9*,72.1*,DNA binding=-5.7%
Cc1cccc(S(=O)(=O)N[C@@H]2CC[C@@H](CCn3cc(-c4ccccn4)nn3)O[C@H]2CO)c1,-1.0,/,14.6,/,/,/,/,/,
CC(C)N1C/C(=C/c2cccnc2)C(=O)/C(=C/c2cccnc2)C1,69.5*,90.0*,-5.2,26.1,28.9,41.5*,85.8*,66.9*,DNA binding=-10.9%
COc1ccc(-n2nnnc2S(=O)(=O)Cc2ccc(C(=O)O)cc2)cc1,/,9.3,/,36.8,2.0,54.3*,78.8*,81.3*,
COC(=O)c1c(C)[nH]c(C(=O)COc2ccc3ccc(=O)oc3c2)c1C,-19.6,-2.1,-4.1,31.8,-8.3,6.5,/,/,
CNc1ccccc(C(=O)/C=C/c2ccccc2OC)c1=O,/,23.8,/,-13.9,-4.3,31.6*,68.7*,48.2*,
C[C@H](CO)N1C[C@H](C)[C@H](CN(C)C(=O)Nc2ccc3c(c2)OCO3)OCCCC[C@H](C)Oc2ccc(NC(=O)NC3CCCCC3)cc2C1=O,1.4,/,-3.1,/,/,/,/,/,
CCS(=O)(=O)Nc1ccc2c(c1)C(=O)N(C)[C@H]1CC[C@@H](CC(=O)N[C@H]3CCN(Cc4ccccc4)C3)O[C@H]1CO2,-6.8,/,-13.5,/,/,/,/,/,
O=C1/C(=N\S(=O)(=O)c2cccs2)C([n+]2ccc(CCCc3ccccc3)cc2)=C([O-])c2ccccc21,4.5,/,7.8,15.3,/,4.3,/,/,
Fc1cccc(Cc2c(-c3ccco3)nc3c4ccccc4ccn23)c1,-107.3,/,-104.6,-270.7,-142.6,26.4*,12.6,22.8*,
O=C(CCN1CCCCC1)N[C@H]1CC[C@@H](CCNS(=O)(=O)c2ccc(Cl)cc2)O[C@H]1CO,2.1,/,15.3,/,/,/,/,/,
Cc1noc(C)c1NC(=O)Nc1ccc2c(c1)C(=O)N([C@@H](C)CO)C[C@@H](C)[C@@H](CN(C)S(=O)(=O)c1ccccc1)O2,-15.5,/,/,/,/,/,/,/,
C/C=C/c1ccc([C@@H]2[C@@H](CN(C)C(=O)C3CC3)N(C(=O)CC)[C@H]2CO)cc1,6.2,/,-14.2,/,/,/,/,/,
CN(C)CCCN(C(=O)c1ccco1)c1nc2ccc(Cl)cc2s1,2.9,-36.5,-14.7,-61.2,-7.3,23.9*,17.6,9.5,
